Bioassay records (PubChem BioAssay)
Sampled rows, rich in hits. Any-hit rate of the full collection: about 2.3%.
HSP90 refold inh = inhibitors of HSP90 luciferase refolding in rabbit reticulocyte lysate | luciferase refolding luminescence, 3 h | inhibition, % at 5.6 µM | 290,000 compounds, 0.91% hits | AID 1789;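 active means inhibition above the screen-wide mean plus 3 SD, computed separately per campaign, cut at about 16% in these data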;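 further: 0% = DMSO wells and 100% = 60 µM geldanamycin wells; inhibitors lower the luminescence because luciferase stays unfolded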
SENP8 block-1 = blocks the human protease SENP8; 330,000 compounds, 1.2% hits; Q96LD8; AID 2540; inhibition, % at 10 µM; purified SENP8, Z-RLRGG-aminoluciferin cleavage, luminescence; in the data active means inhibition above about 50%
Target sequence (Q96LD8 whole entry, looked up): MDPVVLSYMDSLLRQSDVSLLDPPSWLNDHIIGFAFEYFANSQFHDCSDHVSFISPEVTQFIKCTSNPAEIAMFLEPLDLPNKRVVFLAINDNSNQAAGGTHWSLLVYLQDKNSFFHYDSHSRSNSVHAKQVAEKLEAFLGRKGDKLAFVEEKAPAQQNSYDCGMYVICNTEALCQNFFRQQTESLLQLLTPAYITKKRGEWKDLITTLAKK
SENP6 block = inhibitors of human SENP6 protease. Q9GZR1. Recombinant SENP6 catalytic domain, aminoluciferin luminescence. inhibition, % at 10 µM. 330,000 compounds, 1.8% hits. AID 2599;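 active means inhibition above about 50% at the single tested dose, limit read from the data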;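 further: plate controls were DMSO wells with enzyme for no effect and DMSO wells lacking enzyme for full effect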
LGR2 inh = blocks bursicon-induced cAMP signaling via Drosophila LGR2; HEK293 LGR2, CRE-luciferase, bursicon-stimulated, 4 h; inhibition, % at 9.99 µM; 380,000 compounds, 0.35% hits; AID 720647;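 active means drop in luminescence signal, shown as inhibition above about 50% in the replicate tests, limit read from the data, passing the limit was not always enough; inconclusive means probably only some replicates passing the limit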;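 further: agonist challenge used bursicon conditioned medium at about half maximal strength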
SENP7 inh = inhibitors of human SENP7 protease | Q9BQF6 | recombinant SENP7, Z-RLRGG-aminoluciferin luminescence, 40 min | 330,000 compounds, 1.5% hits | inhibition, % at 5 µM | AID 434973;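 active means inhibition above about 50% at the single test dose, limit read from the data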;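 further: plate controls were DMSO with enzyme for no effect and no enzyme buffer wells for full effect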
Target sequence (Q9BQF6 706-1050 limits assumed): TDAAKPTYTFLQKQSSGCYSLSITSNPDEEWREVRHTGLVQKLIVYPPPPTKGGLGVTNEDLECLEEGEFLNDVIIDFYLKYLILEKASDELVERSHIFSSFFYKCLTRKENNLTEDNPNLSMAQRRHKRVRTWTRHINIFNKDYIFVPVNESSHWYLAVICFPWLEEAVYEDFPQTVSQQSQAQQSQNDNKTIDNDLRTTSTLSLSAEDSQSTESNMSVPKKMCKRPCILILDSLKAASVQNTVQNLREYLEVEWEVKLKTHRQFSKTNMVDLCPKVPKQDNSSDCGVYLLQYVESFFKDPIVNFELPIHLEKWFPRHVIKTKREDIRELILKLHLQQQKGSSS
SENP8 block-2 = inhibitors of human SENP8 protease; 360,000 compounds, 0.64% hits; inhibition, % at 20 µM; Q96LD8; recombinant SENP8, Nedd8 substrate fluorescence; in the data active means inhibition mostly above about 40%, no sharp cut-off; inactive means mostly below about 27%
SENP8 conf = human SENP8 inhibition, confirmed; shares compounds with SENP7 inh; 6,200 compounds, 40% hits; inhibition, % at 12.5 µM; Recombinant SENP8, Z-RLRGG-aminoluciferin luminescence, 60 min;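 active means mean inhibition across replicates above about 50%, limit read from the data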
SENP6 confirm = human SENP6 inhibition, confirmed; shares compounds with SENP7 inh; recombinant SENP6, Z-RLRGG-aminoluciferin luminescence; inhibition, % at 12.5 µM; 6,200 compounds, 58% hits; AID 488915
SENP7 conf = human SENP7 inhibition, confirmed. shares compounds with SENP7 inh. recombinant SENP7, Z-RLRGG-aminoluciferin luminescence, 40 min. inhibition, % at 12.5 µM. 6,200 compounds, 69% hits
Casp3 select = caspase-3 inhibition (SENP selectivity assay) | shares compounds with SENP7 inh | purified caspase-3, Z-DEVD-aminoluciferin luminescence, 60 min | inhibition, % at 12.5 µM | 6,200 compounds, 60% hits | AID 488918;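 active means mean inhibition above about 50%, limit read from the data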;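 further: plate controls were enzyme with DMSO for no effect and wells without caspase-3 for full effect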
Target sequence (P42574 28-227 limits assumed): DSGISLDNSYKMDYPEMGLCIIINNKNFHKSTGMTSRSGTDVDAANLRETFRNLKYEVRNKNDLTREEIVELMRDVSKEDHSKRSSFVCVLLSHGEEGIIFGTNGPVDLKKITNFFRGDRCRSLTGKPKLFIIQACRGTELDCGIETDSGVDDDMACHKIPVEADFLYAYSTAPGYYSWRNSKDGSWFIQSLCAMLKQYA
Luc interf = counter-screen for SENP inhibitors: luminescence interference | Pre-incubated SENP8/Z-RLRGG-aminoluciferin, luciferase luminescence interference | 6,200 compounds, 39% hits | shares compounds with SENP7 inh | AID 488919 | inhibition, % at 12.5 µM;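 active means mean inhibition above about 50% when retested at one dose, limit read from the data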;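 further: plate controls were DMSO wells with completed reaction for no effect and substrate without enzyme for full effect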
Numbers without * were called inactive; ? = inconclusive; / = no result shown.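 How the source made its calls, unless noted: active means mean inhibition above about 50% in the one-dose retest (limit read from the data); inactive means the rest.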

SMILES | HSP90 refold inh | SENP8 block-1 | SENP6 block | LGR2 inh | SENP7 inh | SENP8 block-2 | SENP8 conf | SENP6 confirm | SENP7 conf | Casp3 select | Luc interf
CSc1nc(O)c(C(c2ccc(F)cc2)c2c(O)nc(SC)[nH]c2=O)c(=O)[nH]1 | / | 9.1 | -3.5 | -15.7 | 1.4 | 16.9 | / | / | / | / | /
CC(=Nc1ccccc1O)c1sc2ccccc2c1O | 3.2 | -3.2 | 33.5 | -58.2 | 13.9 | -34.4 | / | / | / | / | /
Cc1cc(NS(=O)(=O)c2ccc(NC(=O)C(C(C)C)N3C(=O)c4ccccc4C3=O)cc2)nc(C)n1 (stereo not drawn) | -1.6 | -0.4 | 2.0 | / | 4.0 | 10.9 | / | / | / | / | /
COc1ccc(C(=O)Nc2sc3c(c2C(=O)O)CC(C)(C)OC3)cc1 | -3.9 | 43.9 | 62.6* | 10.7 | 43.4 | -277.8 | 8.2 | 55.9* | 0.0 | 50.2* | 1.9
Cc1ccc(S(=O)(=O)N(C)C[C@@H]2Oc3c(cccc3N(C)C)C(=O)N([C@@H](C)CO)C[C@H]2C)cc1 | / | / | / | -8.4 | / | / | / | / | / | / | /
COc1ccc2c(c1)CCc1c-2n[nH]c1C(=O)NCCC(C)C | 2.6 | 56.2* | 48.2 | -35.6 | 59.7* | 9.3 | 23.3 | 54.4* | 85.3* | 52.4* | 10.2
NC(=O)c1ccc(-c2noc(-c3ccccc3F)n2)cc1 | / | 66.2* | 74.0* | -27.8 | 77.0* | 16.2 | 36.1 | 63.0* | 76.8* | 69.1* | 19.8
C[C@H](NC(=O)[C@H]1[C@H](CO)[C@H]2Cn3c(cccc3=O)[C@@H]1N2CCC(F)(F)F)c1ccccc1 | / | / | / | -7.2 | / | / | / | / | / | / | /
CCCNC(=O)Nc1ccc2c(c1)OC[C@@H](C)N(C(=O)c1ccccc1F)C[C@@H](C)[C@@H](OC)CN(C)C2=O | / | / | / | 2.4 | / | / | / | / | / | / | /
O=C(C(c1ccccc1)C(O)c1ccccc1)N1CCOCC1 (stereo not drawn) | / | / | / | 14.5 | / | -0.6 | / | / | / | / | /
C[C@@H]1CN([C@@H](C)CO)C(=O)c2cc(NC(=O)Cc3ccccc3)ccc2O[C@H]1CN(C)S(=O)(=O)c1cccs1 | / | / | / | -3.8 | / | / | / | / | / | / | /
C[C@H]1CN([C@@H](C)CO)C(=O)c2ccccc2-c2ccccc2CO[C@@H]1CN(C)Cc1ccncc1 | / | / | / | 36.7 | / | / | / | / | / | / | /
O=C(Nc1ccccc1Cl)c1cc2ccccc2o/c1=N\O | 2.2 | 14.5 | 55.7* | -37.5 | 81.1* | 13.5 | 1.0 | 6.5 | 81.3* | 55.8* | 32.4
CN(C)c1ccc(N=Cc2nc(-c3ccccc3)oc2OC(=O)c2cccc(Cl)c2)cc1 | -0.1 | -10.8 | 64.3* | -47.6 | 71.9* | 25.1 | 6.2 | 5.3 | -1.3 | 25.8 | 7.8
CCOc1ccc2oc(C(=O)Nc3ccc4c(c3)OCO4)c(C)c2c1 | 4.3 | 65.3* | 72.5* | -99.3 | 62.5* | -30.6 | 63.0* | 4.0 | 85.7* | 53.3* | 37.9
Cc1ccc(NC2=C(NCCO)C(=O)c3ccccc3C2=O)cc1 | -1.5 | 47.0 | 70.3* | -10.0 | 35.6 | -43.9 | 33.9 | 56.5* | 22.0 | 16.4 | 2.5
CN(C)c1ccc(/C=C2\CCC/C(=C\c3ccccc3)C2=O)cc1 | -3.9 | / | / | -39.0 | / | 10.0 | / | / | / | / | /
Cc1cccc2c(N=Nc3ccccc3)c(O)[nH]c12 | -0.8 | -9.4 | -2.7 | -127.8 | 54.4* | 18.7 | 11.5 | 12.7 | 34.7 | 12.0 | 6.8
COc1cc(OC)cc(-c2nc(-c3cccs3)no2)c1 | 0.5 | -1.1 | -27.2 | -47.4 | 32.1 | -17.4 | / | / | / | / | /
Oc1[nH]c2ccccc2c1N=Nc1cccc(Cl)c1 | 10.4 | 46.8 | 36.3 | -69.6 | 63.7* | 23.5 | -20.5 | -1.5 | 14.0 | 8.4 | -4.9
CCCNC(=O)C[C@@H]1C[C@H]2c3cc(NC(=O)Nc4ccccc4)ccc3O[C@H]2[C@H](CO)O1 | / | / | / | -15.8 | / | / | / | / | / | / | /
Brc1cc2c(cc1-c1nc3ccccc3s1)OCO2 | 2.0 | -11.0 | 16.6 | -36.8 | 0.2 | 5.7 | / | / | / | / | /
CN1CCN(C(=O)c2cccc(-c3cc(O)c4ncccc4c3)c2)CC1 | / | 6.3 | -4.9 | -9.9 | -4.3 | 10.1 | / | / | / | / | /
Cc1ccccc1-c1noc(-c2ccc(O)cc2)n1 | -4.9 | 98.8* | 98.2* | -33.1 | 101.1* | 17.0 | 98.9* | 99.5* | 102.4* | 98.2* | 97.3*
CN(C)/C=C1\C(=O)N(c2ccc([N+](=O)[O-])cc2)N=C1c1ccccc1 | -4.5 | 94.8* | 97.6* | / | 96.7* | 62.1* | 98.0* | 98.8* | 103.0* | 95.3* | 97.2*
SMILES | HSP90 refold inh | SENP8 block-1 | SENP6 block | LGR2 inh | SENP7 inh | SENP8 block-2 | SENP8 conf | SENP6 confirm | SENP7 conf | Casp3 select | Luc interf
Cc1ccc(-c2cnc3c(c2)C(=O)N([C@H](C)CO)C[C@H](C)[C@H](CN(C)C(=O)c2ccc(F)cc2)O3)cc1 | / | / | / | 14.4 | / | / | / | / | / | / | /
CCC(=O)c1ccc(OCC(=O)OCC(=O)Nc2cccc(S(=O)(=O)N3CCCC3)c2)cc1 | / | -1.9 | -9.2 | 10.2 | -1.1 | 6.3 | / | / | / | / | /
Cc1nc2c3cnn(-c4ccc(C)c(C)c4)c3ncn2n1 | -1.5 | 37.7 | 58.0* | / | 44.3 | -482.3 | 40.9 | 41.1 | 68.0* | 78.8* | 35.5
N#C/C(=N\Nc1ccc([N+](=O)[O-])cc1)C(N)=S | 1.8 | 90.5* | 97.7* | ? | 92.1* | 47.3* | 97.2* | 98.1* | 102.3* | 96.8* | 90.3*
Cc1ccc(-c2nc(-c3ccncc3)no2)cc1Cl | 1.3 | 23.4 | 29.9 | -65.8 | 54.8* | 11.9 | 22.7 | 20.2 | 34.7 | 38.6 | 10.8
CO[C@@H]1CN(C)C(=O)c2cc(NC(=O)Cc3ccccc3)ccc2OC[C@@H](C)N(CC2CC2)C[C@H]1C | / | / | / | 10.6 | / | / | / | / | / | / | /
CCCNC(=O)Nc1ccc2c(c1)C(=O)N(C)C[C@@H](OC)[C@@H](C)CN(Cc1ccccc1)[C@H](C)CO2 | / | / | / | 2.9 | / | / | / | / | / | / | /
CC(=O)N1[C@@H]2CN(S(=O)(=O)c3cccc(C)c3)c3ccccc3[C@@H]2[C@@H]1CO | / | / | / | 3.8 | / | / | / | / | / | / | /
Cc1[nH]n(-c2cccc(Cl)c2)c(=O)c1C=NCc1ccco1 | 0.9 | 23.3 | 52.5* | -64.1 | 23.3 | 13.1 | -6.2 | -7.5 | 16.4 | 7.9 | 16.8
COc1ccc(NC(=O)CC2Nc3cccc4cccc(c34)NC2=O)cc1 (stereo not drawn) | 2.2 | 59.2* | 93.3* | -1.9 | 66.6* | -63.8 | 3.1 | 4.2 | 11.7 | 7.6 | 2.1
O=C(C[C@H]1C=C[C@H](NC(=O)CCN2CCCCC2)[C@H](CO)O1)Nc1ccccc1 | / | / | / | 19.8 | / | / | / | / | / | / | /
COc1ccc(NC(=O)Nc2ccc3c(c2)C(=O)N([C@H](C)CO)C[C@@H](C)[C@H](CN(C)Cc2ccncc2)OCCCC[C@@H](C)O3)cc1 | / | / | / | -0.9 | / | / | / | / | / | / | /
O=C(Nc1ccc(-c2nc3cccnc3s2)cc1)c1ccco1 | 2.4 | 85.8* | 93.2* | 31.1 | 89.5* | -384.8 | 74.9* | 91.3* | 98.9* | 79.3* | 22.1
c1ccc(-c2nc3ccccc3s2)nc1 | 4.7 | 75.6* | 89.9* | -43.9 | 79.4* | -14.5 | 46.7 | 89.1* | 98.9* | 88.6* | 36.2
C[C@H]1CN([C@@H](C)CO)C(=O)Cc2cc(NS(=O)(=O)c3ccc(F)cc3)ccc2O[C@H]1CN(C)Cc1ccc(C(=O)O)cc1 | / | / | / | -4.7 | / | / | / | / | / | / | /
